# Only some compounds are listed: those with a hit (about 21% of all), similar ones and a draw of the others.
# MRP-1 activ: H69AR viability gain despite doxorubicin, primary screen, MRP-1 activator project, H69AR cells, CellTiter-Glo | viability rescue | viability increase, % at 10 µM | 140,000 tested, 0.61% active | AID 799, 2007;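 active = viability gain under doxorubicin at or above a set limit, the compound median plus 3 SD, cut at about 4.7% in these data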;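 note: MRP-1 overexpressing cells given doxorubicin 25 µM after compound pretreatment; 18-22 h compound pretreatment then 72 h with doxorubicin before readout; 0% = doxorubicin-only wells and 100% = vehicle-treated cells without doxorubicin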
# CYP2C19 activ: human CYP2C19 activators, primary screen, biochemical, luminescence | activation factor at 5 µM | 96,000 tested, under 10 active | Cytochrome P450 2C19 (Homo sapiens), P33261 | recombinant CYP2C19, luciferin-H EGE luminescence; stronger effect = higher value; 0 = fully inhibited enzyme, 1 = untreated enzyme | AID 1025, 2008;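 active = activation factor of at least 2 at 5 µM in the primary screen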;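 note: 0 = wells with 2.5 mM tranylcypromine and 1 = vehicle-only wells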
# Target sequence (P33261 whole entry, looked up): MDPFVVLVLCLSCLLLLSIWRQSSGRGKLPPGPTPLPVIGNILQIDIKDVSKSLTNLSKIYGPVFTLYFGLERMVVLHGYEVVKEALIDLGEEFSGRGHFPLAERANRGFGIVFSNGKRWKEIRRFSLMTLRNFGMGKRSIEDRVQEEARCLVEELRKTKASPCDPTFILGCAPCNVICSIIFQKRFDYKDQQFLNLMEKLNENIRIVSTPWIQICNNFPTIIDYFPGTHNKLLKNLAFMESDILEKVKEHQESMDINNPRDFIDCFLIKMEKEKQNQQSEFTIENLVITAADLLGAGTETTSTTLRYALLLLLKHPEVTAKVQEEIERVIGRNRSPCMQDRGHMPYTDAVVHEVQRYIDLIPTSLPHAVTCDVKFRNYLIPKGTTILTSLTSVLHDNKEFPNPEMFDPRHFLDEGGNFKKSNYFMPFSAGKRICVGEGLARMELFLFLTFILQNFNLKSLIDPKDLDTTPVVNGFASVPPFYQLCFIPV
# CYP2C19 inhib: blockers of cytochrome P450 2C19 activity – biochemical, luminescence, ADME assay, primary screen; 96,000 tested, 21% active; P33261; inhibition, % at 5 µM; AID 778, 2007; CYP2C19 Supersomes, luciferin-H EGE luminescence, 30 min;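 active = CYP2C19 inhibition above a set limit at 5 µM in the primary screen, cut at about 50% in these data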;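 note: plate controls were negative control wells for no effect and 2.5 mM tranylcypromine positive control for full effect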
# CYP2C9 inh: blockers of cytochrome P450 2C9 activity – biochemical, luminescence, ADME assay, primary screen; P11712; CYP2C9 Supersomes, luciferin-H conversion; inhibition, % at 5 µM; 96,000 tested, 20% active;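 active = blocking of liver enzyme CYP2C9 beyond about 50% at 5 µM, limit read from the data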
# CYP2C9 activ: human CYP2C9 activators, primary screen, biochemical, luminescence; Cytochrome P450 2C9 (Homo sapiens), P11712; recombinant CYP2C9, luciferin-H conversion; stronger effect = higher value; factor 1 = untreated enzyme, 0 = blocked; activation factor at 5 µM; 96,000 tested, 1.4% active; AID 1024, 2008;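 active = activation factor of 2 or more for CYP2C9 at a 5 µM dose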;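 note: 0 = sulfaphenazole-blocked wells and 1 = vehicle-only wells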
# MRP reversal: reversal of MRP1-mediated doxorubicin resistance, primary screen, H69AR cells, doxorubicin co-treatment; differential viability (reversal), % at 10 µM; H69AR cells + 2 uM doxorubicin, CellTiter-Glo, 72 h; 85,000 tested, 0.04% active;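 active = viability drop by adding the cancer drug above about 55%, with treated viability meeting a 40% cutoff, limit read from the data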;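 note: viability without doxorubicin minus viability with 2 µM doxorubicin for each compound; larger differential means the compound sensitizes cells more to doxorubicin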
# Numbers without * were called inactive; x = not tested or not shown.
SMILES,MRP-1 activ,CYP2C19 activ,CYP2C19 inhib,CYP2C9 inh,CYP2C9 activ,MRP reversal
COc1ccccc1-n1c(CNc2ccc(F)cc2)nnc1SCC(=O)Nc1cc(C)on1,-1,x,x,x,x,13
CC1Cc2ccccc2N1C(=O)CSc1nc(-c2ccco2)cc(C(F)(F)F)n1 (stereo unspecified),-1,1,2,8,0.9,-11
O=S(=O)(Nc1ccc(S(=O)(=O)N2CCCCCC2)cc1)c1cccs1,-3,1.2,-18,91*,0.1,5
Cc1nn(-c2ccccc2)c(Cl)c1C1C(C#N)=C(N)Oc2n[nH]c(C)c21 (stereo unspecified),-2,0.2,83*,78*,0.2,x
NC(=O)C1(N2CCCCC2)CCN(C(=O)NC2CCCCC2)CC1,-1,1,2,13,0.9,-7
Cc1ccc(C)c(S(=O)(=O)NCc2ccc(C(=O)N3CCCCC3C)cc2)c1 (stereo unspecified),-2,0.4,57*,-53,1.5,-13
COc1ccc(Br)cc1CNC(=O)CCN1C(=O)COc2ccccc21,0,0.2,81*,-8,1.1,4
CCCc1nc(SCC(=O)N2CCc3ccccc3C2)c2ccccc2n1,-7,0.4,57*,78*,0.2,x
COc1ccc(C(=O)Nc2ccc3c(c2)Cc2ccccc2-3)cc1,-2,0.9,5,-2,1,x
NC(=O)C(c1ccc(Cl)cc1Cl)c1ncc(C(F)(F)F)cc1Cl (stereo unspecified),-4,0.1,88*,18,0.8,x
CCOC(=O)c1nnn(CC(=O)Nc2cc(F)ccc2F)c1C(=O)OCC,-2,0.3,68*,44,0.6,-3
COc1ccccc1N1CCN(c2ccc([N+](=O)[O-])cc2Cl)CC1,-3,x,x,x,x,x
CN(C)C=NC(=O)c1ccc([N+](=O)[O-])c(CS(=O)(=O)c2ccc(Cl)cc2)c1,-2,0.2,75*,56*,0.4,x
CCC(Sc1nc2ccccc2s1)C(=O)Nc1nnc(C)s1 (stereo unspecified),10*,0.7,27,67*,0.3,x
CCCCNC(=O)c1onc(CSc2ccc(OC)cc2)c1C(=O)O,-2,1.1,-12,80*,0.2,x
CCN(CCCNC(=O)CNC(=O)Cn1cnc2ccccc2c1=O)c1cccc(C)c1,-2,0.9,8,34,0.7,-8
O=C(O)CC1SC(=Nc2ccccc2)N(c2ccccc2)C1=O (stereo unspecified),-2,1,-1,-17,1.2,-5
COC(=O)CSc1nnc(CNC(=O)c2ccco2)n1-c1ccc(F)cc1,-3,1.2,-20,-15,1.1,3
Cc1nn(Cc2ccccc2Cl)c(C)c1NC(=O)C1C2CCC(O2)C1C(=O)O (stereo unspecified),0,0.1,94*,27,0.7,16
CCOc1ccc(C(=O)N2CCC(C(=O)c3ccc4c(c3)OCCO4)CC2)cc1,-3,0.2,85*,55*,0.4,2
CN(C)c1ccc(C(=S)N2CCCCCC2)cc1,-1,0.5,53*,20,0.8,5
OCc1nc2ccccc2n1CCCOc1ccccc1,-1,0.5,53*,1,1,-7
CCNc1nc(NC(C)C)nc(N(C#N)Cc2ccccc2)n1,-2,0.8,24,8,0.9,9
Cn1c(CNc2ccc(Cl)cc2)nnc1SCc1ccccc1,1,0.7,34,57*,0.4,-13
CCn1c(=O)n(-c2ccc(Cl)cc2)c(=O)c2c3c(sc21)COC(C)(C)C3,-3,0.8,23,26,0.7,-26
SMILES,MRP-1 activ,CYP2C19 activ,CYP2C19 inhib,CYP2C9 inh,CYP2C9 activ,MRP reversal
Cc1cc(C)cc(NC(=O)CSc2nc3c(c(=O)[nH]2)CN(Cc2ccc(F)cc2)CC3)c1,-1,x,x,x,x,x
Cc1ccc(S(=O)(=O)CCC(=O)Nc2nccs2)cc1,-1,0.8,22,0,1,-9
Cc1ccc(C2(C)NC(=O)N(CCOc3ccccc3)C2=O)cc1 (stereo unspecified),-2,0.2,77*,-2,1,-6
COC(=O)NC(NC(=S)Nc1ccccc1OC)C(Cl)(Cl)Cl (stereo unspecified),-2,x,x,x,x,x
CCN(c1ccccc1)S(=O)(=O)c1ccc(NC(=S)NC(=O)c2ccc(Br)o2)cc1,-2,0.8,23,67*,0.3,x
Cc1cccc2c1-c1sc(C(=O)Nc3nccs3)cc1CO2,0,1,0,21,0.8,-20
O=C(Cc1c(F)c(F)c(F)c(F)c1F)OC12CC3CC(C1)C(=O)C(C3)C2,0,0.3,72*,-1,1,11
CC(C)CCn1c(Cl)nc2c1c(=O)n(C)c(=O)n2C,-1,0.5,55*,2,1,-2
Cc1cccc(NC(=O)c2cccc(Cn3cc(Br)c([N+](=O)[O-])n3)c2)c1C,-2,0.9,7,8,0.9,x
CC(NC(=O)COC(=O)c1cn(-c2ccccc2)nc1-c1cccs1)c1ccccc1 (stereo unspecified),-1,0.7,32,67*,0.3,x
Cc1cc(C(=O)N2CCc3ccccc32)c2ccccc2n1,-2,0.3,65*,38,0.6,6
COc1cc(-c2nnc3n2N=C(c2ccccc2)CS3)cc(OC)c1OC,-2,0.3,73*,68*,0.3,-5
O=C(Cc1ccccc1)NCCc1cn2ccsc2n1,-1,0.8,22,0,1,-1
Cc1ccc(N(C)C(=O)N2CCN(S(=O)(=O)c3ccc4ccccc4c3)CC2)cc1,-1,0.4,57*,34,0.7,x
Cc1ccc(NC(=O)C(SCC(=O)O)c2ccccc2)cc1C (stereo unspecified),1,1.1,-8,11,0.9,x
O=C(O)c1cc2c(cc1Br)OCCCO2,-2,x,x,x,x,x
O=C(NCc1ccco1)c1cnn2c(C(F)(F)F)cc(-c3cccs3)nc12,-5,0.7,34,51*,0.5,2
O=C(Cn1nc(-c2ccc(Cl)cc2)c2ccccc2c1=O)NCC1CCCO1 (stereo unspecified),-2,0.9,6,16,0.8,14
Brc1ccc(OCc2ccccc2)c(CNCc2ccncc2)c1,-2,0,99*,84*,0.2,x
Cc1nnc(C)n1/N=C/c1cc(Br)ccc1O,-5,1,0,15,0.9,x
COc1cc(-c2nnc(SCc3cccnc3)n2C)cc(OC)c1O,-1,0.7,30,15,0.9,2
O=C(NCCc1ccccc1)c1ccc(Br)o1,-1,0.5,51*,1,1,9
COc1ccc(/C=N/NC(=O)c2nonc2C)cc1,1,0.2,80*,27,0.7,x
CCCCCCSc1cc(C)nc2ncnn12,-1,0.3,66*,38,0.6,15
CC1CCN(C(=O)c2cc(F)c(F)cc2Cl)CC1,-1,x,x,x,x,-6
COC(=O)C1=C(C(C)=O)C(c2ccc(C(=O)OC)cc2)n2nnnc2N1 (stereo unspecified),0,0.9,12,83*,0.2,14

# High-throughput results (PubChem)
